Molecules are shown by their SMILES. Compounds without any hit were thinned out: in the full panel of roughly 83,000, 20% have a hit.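 48-hour exposure, single concentration, 96-well plates; percent growth endpoint where 0 means no net growth. Active: below 10.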 Active and inactive are the calls of the source.

The assay relates to HCT-15 colon. Put plainly: NCI-60 one-dose screen, 48 h (100 = growth as untreated, 0 = no growth, -100 = all killed). The note with it: 10 µM unless noted. Here is the method:
Growth inhibition of the HCT-15 human tumor cell line is measured as a screen for anti-cancer activity. Cells are grown in 96 well plates and exposed to the test compound for 48 hours. Compounds are tested at a single concentration, which is 10^-5 M for most compounds. The reported endpoint is percent growth (GI% or GIPRCNT), where numbers from 0 - 100% represent growth inhibition, and numbers from -100% - 0 represent cell death. For example, a value of 40 represents 60% growth inhibition. A value of 0 means no net growth occurred over the course of the experiment. A value of -40 indicates 40% of cells at the beginning of the experiment died by the end of the experiment. A value of -100 means all cells are dead at the end of the experiment.
NCI-60 Human Tumor Cell Lines Screen was performed using the standard one-dose NCI protocol, which is described in more detail at https://dtp.cancer.gov/discovery_development/nci-60/default.htm.
Compounds with GIPRCNT values below 10 were considered active. Activity score was based on GIPRCNT using the following formula: […]
Score is 0 for GIPRCNT values of 100 or above, 50 for GIPRCNT values of 0, and 100 for GIPRCNT values of -100.
As to `O=C1c2nsnc2C(=O)c2c(F)c(F)c(F)c(F)c21`, the growth was -59.1% (active). Under `CC(C)COCC(CN(Cc1ccccc1)c1ccccc1)N1CCCC1` (stereo not given) stands 55.7% (inactive); under `O=C1/C(=C/c2ccc3cccc(Cl)c3n2)SC(=S)N1CCc1ccc(O)cc1`, 86.1% (inactive); under `Cn1c(=O)c2nc(SCc3ccccc3)n(C)c2n(C)c1=O`, 98.8% (inactive). Then `COc1ccc2c(c1)nc(N)c1c3cc(C)c(C)cc3cn21`, with 48.7% (inactive); and `O=C(NCCCO)c1cc(Cl)ccc1O`, with 77.5% (inactive). As to `Nc1nc(SCc2ccccc2Cl)c(-c2ccccc2)c(SCc2ccccc2Cl)n1`, the growth was 81.3% (inactive).

Take `N#Cc1c2ccccc2c2n1-c1ccccc1OC(c1ccccc1)C2=O` (stereo not given): the growth is 13.8% (inactive). Turning to `COc1ccc2nc3cc(Cl)ccc3c(Nc3cc(C(C)C)c(O)cc3C)c2c1`, the growth is 10.6% (inactive).

Regarding `COc1cc(/C=C2\COc3ccc(O)c(O)c3C2=O)cc(OC)c1`, the growth was -24.1% (active). `COc1cc(C2CC(=O)Nc3c2cc(Br)c2ccccc32)cc(Br)c1OC` (stereo not given): the growth is 39.6% (inactive). Then `Cc1cc(Cl)ccc1Nc1nc(C(F)(F)F)ccc1C(=O)NCC(=O)N/N=C/c1c(Cl)cccc1Cl`, with 60.8% (inactive); and `N#CCCN(CCO)c1ccccc1`, with 102% (inactive); and `C[n+]1ccc(C#N)c2ccccc21`, with 88.4% (inactive). Then `COc1c(C)c2c(c(O)c1C/C=C(\C)CCC(=O)OCCN1CCOCC1)C(=O)OC2`, with 15.5% (inactive); and `CC1=C(C(=O)Nc2ccccc2)C(c2ccc3c(c2)OCCO3)NC(=O)N1` (stereo not given), with 106% (inactive). With `COc1cc(/C=C/C(=O)c2ccc(F)cc2)ccc1OCCCCCOc1cc2c(cc1OC)C(=O)N1CCCC1C=N2` (stereo not given), the growth was -3.47% (active).

In the case of `COc1ccc2c(c1)nc(N)c1c3cc(OC)c(OC)cc3cn21`, the growth is 30.4% (inactive). For `CCCCCCCC1(C)NC(=O)NC1=O` (stereo not given), the growth was 113% (inactive).

In the case of `COc1ccc(-c2oc3cc(O)c(OC)c(O)c3c(=O)c2OC)cc1O`, the growth was 17.3% (inactive). Take `CC(NC(=O)C(C)Oc1ccc(Cl)cc1Cl)C(=O)O` (stereo not given): the growth was 98.3% (inactive).

For `COc1cc(/C=C/C(=O)c2c(-c3ccc(Cl)cc3)nc3sc(C)nn23)cc(OC)c1OC`, the growth is 60.2% (inactive). As to `CCC(C)(C)C(=O)O[C@H]1C[C@@H](C)C=C2C=C[C@H](C)[C@H](CC[C@@H]3C[C@@H](O)CC(=O)O3)[C@H]21`, the growth was 54.7% (inactive). `O=C(c1nn(-c2ccc(Cl)cc2)cc1O)n1nc(C(F)(F)F)cc1-c1ccccc1`: the growth is 30.2% (inactive). Then `CCCCCCCC/C=C\CCCCCCCCOc1ccccc1CC(=O)NCC[N+]1(C)CCCC1`, with 104% (inactive); and `CCN(CC)CCNc1ccc(Cl)cc1Cl`, with 107% (inactive). For `O=C(C=C=Nc1ccccc1)C(=O)N=C=Cc1ccccc1`, the growth is 11.4% (inactive).

On to `O=C1CC(C(F)(F)F)=NN1C(=O)c1nn(-c2ccc(Cl)cc2)cc1O`, for which the growth was 69.9% (inactive). Then `N=C(N)/N=C(\CCc1nc2ccccc2[nH]1)c1nc2ccccc2[nH]1`, with 106% (inactive); and `Cc1cc(=O)n2n1-c1ccc(Cl)cc1NC(=O)C2`, with 101% (inactive). Then `CN(CCOc1ccc(CC2SC(=O)NC2=O)cc1)c1ccccn1` (stereo not given), with 96.2% (inactive); and `O=C1OCC/C1=C\OCCCO/C=C1\CCOC1=O`, with 98.1% (inactive). Then `CCC(C)CC(CC)NCCN1CCN(C(CC)CC(C)CC)C1=S` (stereo not given), with 22.5% (inactive). For `COc1cc(OC)c2sc(-c3ccc(-n4cncc4-c4ccc(N)cc4)cc3)nc2c1`, the growth is 69.7% (inactive). Under `CN1COc2ccc3ccccc3c2C1` stands 106% (inactive). Regarding `CCCCCCCCCCC[C@@H](C[C@H]1OC(=O)[C@H]1CCCCCC)OC(=O)[C@@H](CC(C)C)NC=O`, the growth is 34.8% (inactive). Under `COc1ccc2nc(NC(=O)c3cc(-c4ccc(F)cc4)n4nc(-c5ccccc5)cc4n3)sc2c1` stands 90% (inactive); under `COc1cc(C2C=C(c3ccc(C)cc3)Nc3nc(SC)[nH]c(=O)c32)ccc1Oc1ccnc2cc(Cl)ccc12` (stereo not given), 64% (inactive); under `CCOc1cccc(C2CC(=O)Nc3cc4c(cc32)OCO4)c1` (stereo not given), 77.3% (inactive). For `CCOC(Cc1c(N)[nH]c(=S)[nH]c1=O)OCC`, the growth is 106% (inactive).

The values above are taken from PubChem BioAssay (NCI).
